In paper PMC4336329 (PLoS ONE, 2015):
Screen size: about 310,000 compounds; about 14,000 (4.5%) showed an effect of 50% or more. Effects have a minus sign here. The list comes from a sample in which strong results are over-represented; it also holds similar structures and randomly drawn compounds.

Target: human ether-à-go-go-related gene (hERG) potassium channel (human, UniProt Q12809)
Assay: primary screen, population patch clamp on CHO cells stably expressing hERG; higher = less effect of the substance
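Also: peak tail current of the secondary pulse compared with the same well before compound.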

human ether-à-go-go-related gene (hERG) potassium channel, sequence (Q12809 whole entry, looked up): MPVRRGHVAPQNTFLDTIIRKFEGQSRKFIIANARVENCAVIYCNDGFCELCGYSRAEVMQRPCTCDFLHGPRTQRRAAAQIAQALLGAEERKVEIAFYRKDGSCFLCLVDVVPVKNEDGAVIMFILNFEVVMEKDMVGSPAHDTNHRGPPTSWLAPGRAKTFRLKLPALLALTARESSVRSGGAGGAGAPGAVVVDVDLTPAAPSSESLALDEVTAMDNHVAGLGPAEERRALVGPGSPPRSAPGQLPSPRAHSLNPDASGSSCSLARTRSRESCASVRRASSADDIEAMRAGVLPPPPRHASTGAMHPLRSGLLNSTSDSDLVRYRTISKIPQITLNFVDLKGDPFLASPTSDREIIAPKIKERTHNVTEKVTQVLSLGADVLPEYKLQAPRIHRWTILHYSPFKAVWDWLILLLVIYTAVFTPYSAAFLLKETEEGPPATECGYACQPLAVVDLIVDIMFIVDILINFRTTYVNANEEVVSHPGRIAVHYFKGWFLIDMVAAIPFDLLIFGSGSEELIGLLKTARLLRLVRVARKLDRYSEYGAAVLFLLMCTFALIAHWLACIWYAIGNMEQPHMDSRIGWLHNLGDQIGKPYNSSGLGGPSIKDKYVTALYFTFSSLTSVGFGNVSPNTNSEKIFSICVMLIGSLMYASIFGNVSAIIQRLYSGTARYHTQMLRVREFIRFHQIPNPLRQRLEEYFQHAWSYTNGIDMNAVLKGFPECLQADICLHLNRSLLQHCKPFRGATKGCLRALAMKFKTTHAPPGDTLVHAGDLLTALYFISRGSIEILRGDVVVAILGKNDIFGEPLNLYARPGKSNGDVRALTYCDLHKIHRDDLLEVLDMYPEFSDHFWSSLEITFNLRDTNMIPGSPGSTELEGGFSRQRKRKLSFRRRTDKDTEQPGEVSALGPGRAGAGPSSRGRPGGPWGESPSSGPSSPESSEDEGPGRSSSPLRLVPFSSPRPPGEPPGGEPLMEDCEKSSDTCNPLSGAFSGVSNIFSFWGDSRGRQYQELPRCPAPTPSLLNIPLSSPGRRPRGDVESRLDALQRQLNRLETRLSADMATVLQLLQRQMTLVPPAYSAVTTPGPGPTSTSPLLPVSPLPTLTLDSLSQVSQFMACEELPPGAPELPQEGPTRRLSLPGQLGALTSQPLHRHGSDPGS

| Compound | hERG current change (%, negative = inhibition) at 10uM [%] |
| --- | --- |
| CSc1ccccc1C(=O)NCCS(=O)(=O)N1CCN(c2ccc(F)cc2)CC1 | -67.6 |
| COc1cccc(-n2nc(C(=O)O)c3ccccc3c2=O)c1 | 6.72 |
| CC1(C)CC(=O)C2=C(C1)OC1=C(C(=O)CC(C)(C)C1)C2c1ccc(O)c([N+](=O)[O-])c1 | 14 |
| O=C(CSc1nnc(-c2ccco2)n1Cc1ccco1)Nc1ccccc1 | -70.7 |
| CCOC(=O)c1ccc(S(=O)(=O)NNC(=O)COc2ccccc2C)cc1 | 27.5 |
| Cc1ccc(N2C(=O)C(Cc3ccc(O)cc3)NC2=S)cc1C (centres unmarked) | -7.04 |
| COc1ccc(CCNC(=O)C(C)OC(=O)c2nsc(Cl)c2Cl)cc1OC (centres unmarked) | 12.4 |
| COc1ccc(/C=N/Nc2nnc(Cc3ccccc3)c(=O)[nH]2)cc1 | -15.1 |
| CCN(Cc1ccccc1)C(=O)CN1C(=O)COc2ccc(S(=O)(=O)N3CCCCCC3)cc21 | -8.9 |
| O=c1[nH]c(O)c(C=NC2CCN(Cc3ccccc3)CC2)c(=O)[nH]1 | -31.6 |
| Cc1ccccc1C(=O)N1CCN(CCNC(=O)C(=O)Nc2ccc(Br)cc2)CC1 | -68.8 |
| CCCNC(=O)c1onc(CSc2ccc(Cl)cc2)c1C(=O)NCC1CC1 | -8.67 |
| CCN(CCCNC(=O)Cn1ncc2c([nH]c3ccccc32)c1=O)Cc1ccccc1 | -67 |
| COc1cc(C)ccc1OCCOc1c(C)cccc1Cl | 2.01 |
| CC(C(=O)NCc1ccc2c(c1)OCO2)c1ccc([N+](=O)[O-])cc1 (centres unmarked) | -13.6 |
| CC(c1ccccc1)n1c(N2CCNCC2)nc2c1c(=O)[nH]c(=O)n2C (centres unmarked) | 6.32 |
| CN1CCN(c2ccc([N+](=O)[O-])cc2C(=O)c2ccc(Br)cc2)CC1 | -69.5 |
| COc1cc(S(=O)(=O)NCCCn2ccnc2)ccc1Cl | 7.94 |
| COc1ccc2oc(C(=O)OCC(=O)N3CCC(C)CC3)c(C)c2c1 | -0.112 |
| O=C(Nc1ccc2c(c1)OCCO2)C1CCN(C(=O)c2ccccc2)CC1 | 5.84 |
| COc1cc2c(cc1OC)-c1cc(OCCN3CCOCC3)nc(=O)n1CC2 | -11.5 |

| Compound | hERG current change (%, negative = inhibition) at 10uM [%] |
| --- | --- |
| Cc1cc(N2CCN(S(=O)(=O)c3ccc(C)c(C)c3)CC2)c2ccccc2n1 | -64.6 |
| O=C(C1Cc2ccccc2CN1S(=O)(=O)c1ccc(F)cc1)N1CCOCC1 (centres unmarked) | -18 |
| O=C(Cc1ccc(NC2=NC3CS(=O)(=O)CC3S2)cc1)NCc1ccccc1Cl (centres unmarked) | 6.5 |
| Cc1cccc(NC(=O)CCC2CCN(C(=O)c3ccc(C)s3)CC2)c1 | -65.5 |
| CCOc1ccccc1NC1=C(Cl)C(=O)N(c2ccc(OC)cc2)C1=O | -10.4 |
| O=C1c2ccccc2C(=O)N1OCc1ccccc1[N+](=O)[O-] | 23.7 |
| CCOC(=O)c1ccccc1CN1C(=O)c2ccccc2S1(=O)=O | -11.1 |
| COc1cccc(NC(=S)N(CCCN2CCC(C)CC2)Cc2cccs2)c1 | -59.2 |
| CC(C)(C)n1nnnc1C(c1ccc(F)cc1)N1CCC(C(N)=O)CC1.Cl (centres unmarked) | 11.3 |
| N=c1c(C(=O)NCC2CCCO2)cc2c(=O)n3ccccc3nc2n1Cc1ccccc1 (centres unmarked) | -75.3 |
| O=C(N/N=C/c1ccc([N+](=O)[O-])s1)c1cccnc1 | 5.77 |
| CS(=O)(=O)c1ccc(Cl)c(NC(=O)COC(=O)c2cccc(S(=O)(=O)N3CCCCC3)c2)c1 | -30.9 |
| O=C(Cc1ccccc1)NN1C(=O)C2C3C=CC(C3)C2C1=O (centres unmarked) | 12.4 |
| Cc1ccccc1CS(=O)(=O)Cc1ccc(C(=O)NCCCN2CC(C)CC(C)C2)o1 (centres unmarked) | -36.1 |
| CCc1ccc(NC(=O)COC(=O)CCc2nc3cc(S(=O)(=O)N(CC)CC)ccc3n2C)cc1 | -60 |
| CN(CCO)C(=O)c1ccc(-c2nn(C)c(=O)c3ccccc23)cc1 | 10.9 |
| O=[N+]([O-])c1ccc(OC/C=C2\Oc3ccc([N+](=O)[O-])cc3C2N2CCOCC2)cc1 (centres unmarked) | -71.7 |
| CN(C)S(=O)(=O)Oc1ccccc1C(=O)Nc1ccc(F)cc1F | 2.34 |
| Cc1ccc(-c2cc(C(=O)Nc3c(C)n(C)n(-c4ccccc4)c3=O)no2)cc1 | -25.3 |
| O=C(c1cc2ccccc2oc1=O)N(Cc1cccs1)Cc1cccs1 | -14.4 |
| C=CCCCCc1nc2ccccc2c(=O)n1N | 6.28 |

| Compound | hERG current change (%, negative = inhibition) at 10uM [%] |
| --- | --- |
| COc1cc(/C=C2/SC(=S)N(CCC(=O)Nc3ccccc3)C2=O)cc(OC)c1OC | 13.8 |
| CCN1CCN(S(=O)(=O)c2ccc(Cl)c(C(=O)N(C)Cc3ccc(Cl)cc3Cl)c2)CC1 | -9.34 |
| CCOC(=O)CN1C(=O)/C(=C/c2ccc(Cl)cc2)Oc2ccccc21 | 2.31 |
| Cc1c(C(=O)N2CCN(c3ccccc3)CC2)sc2ncnc(N3CCN(c4ccccn4)CC3)c12 | -35.1 |
| CCOC(=O)c1ccc(N2CCN(C(=O)c3ccccc3)CC2)c(NC(=O)c2ccco2)c1 | -71.5 |
| Cc1nc(Cl)c2oc3ccccc3c2n1 | 9.28 |
| CCN1CCN(c2ccc(NC(=O)c3ccc(C#N)cc3F)cc2Cl)CC1 | -72.1 |
| CN1CCN(C(c2ccc(F)cc2)c2nnnn2Cc2cccs2)CC1.Cl (centres unmarked) | -21 |
| O=C(Nn1c(SCc2cccc([N+](=O)[O-])c2)nc2ccccc2c1=O)c1ccccc1 | -1.31 |
| O=C(NNS(=O)(=O)c1ccccc1[N+](=O)[O-])c1cc2ccccc2cc1O | -10.9 |
| CCN1CCc2c(C#N)c(NCc3ccccc3)nc(N(CC)CC)c2C1 | -68.5 |
| CCCc1nc(SCC(=O)N2c3ccccc3CC2C)c2c(C)c(C)sc2n1 (centres unmarked) | 14.1 |
| O=C(NCc1ccco1)c1ccc(Br)c(S(=O)(=O)N2CCCCC2)c1 | -53 |
| O=C(Nc1ccc2c(c1)OCO2)Oc1ccccc1 | -7.16 |
| COc1ccc(OC)c(CN2CCN(C(=O)Cc3ccccc3)CC2)c1.O=C(O)C(=O)O | -4.63 |
| COc1ccc(C(=O)CCC(=O)NCCc2c[nH]c3ccccc23)cc1OC | 21.2 |
| CCOC(=O)C1CCCN(C(=O)/C=C/c2ccc(OC)cc2)C1 (centres unmarked) | -23.6 |
| CCN1CCN(C(=O)N2CCOCC2)CC1 | 15.5 |
| CCOC(=O)N1CCC(NC(=O)c2oc3c(F)cccc3c2C)CC1 | -15.4 |
| CCOc1ccc(NC(=O)N2C[C@H]3C[C@@H](C2)c2cccc(=O)n2C3)cc1 | 8.54 |
| COc1ccccc1-c1cc2nc(C)c(CCC(=O)NC(C)CCc3ccco3)c(C)n2n1 (centres unmarked) | -62.5 |

| Compound | hERG current change (%, negative = inhibition) at 10uM [%] |
| --- | --- |
| Cc1onc(-c2c(Cl)cccc2Cl)c1NC(=O)NNc1ccccn1 | -11.7 |
| CCOC(=O)N1CCN(C(=O)COc2cc(=O)n(CC)c3ccccc23)CC1 | -17 |
| CCCCCOC(=O)C1[C@H]2C(=O)N(Cc3cccs3)C[C@]23C=C[C@H]1O3 (some centres unmarked) | 1.95 |
| Cl.OC(COCc1ccc2c(c1)OCO2)CN1CCN(Cc2ccccc2)CC1 (centres unmarked) | -33.1 |
| COc1ccc(N(CC(=O)NCc2ccccc2Cl)S(=O)(=O)c2c(C)n[nH]c2C)cc1 | 2.87 |
| COCCN1CCC(CNCc2cn[nH]c2-c2ccc(C)c(C)c2)C1 (centres unmarked) | -3.39 |
| CCN(CC)CCN(C(=O)Cn1nnc(-c2ccc(C)o2)n1)C(C(=O)NC(C)(C)C)c1cccs1 (centres unmarked) | -41.6 |
| Cc1cc(C)cc(NC(=S)N2CCN(S(=O)(=O)c3ccccc3)CC2)c1 | 0.86 |
| Cc1cc(Cl)ccc1NC(=O)Cn1cncn1 | 14.3 |
| Cc1ccccc1C(=O)Nc1cccc(NC(=O)c2cccnc2)c1 | -9.39 |
| CCOCCCn1c(=NC(C)=O)c(C#N)cc2c(=O)n3ccccc3nc21 | -15.4 |
| O=C(NCc1nc(-c2ccc(C(F)(F)F)cc2)no1)c1cccs1 | 5.51 |
| CCN(CC)CCSc1nnc(Nc2ccccc2)n1-c1ccccc1 | -75.9 |
| Cc1[nH]c2ccccc2c1C(=O)C(C)OC(=O)c1ccc(Cl)nc1 (centres unmarked) | -12.9 |
| COc1ccc(CCN(C)C(=O)C2CCN(Cc3cccc(OC)c3OC)CC2)cc1OC.O=C(O)C(=O)O | -3.13 |
| O=C1NN(c2cccc(Br)c2)C(=O)/C1=C\c1ccc(O)cc1 | 12 |
| COC(=O)c1ccc(-c2ccc(/C=N/N3C(=O)C4C5C=CC(CC5)C4C3=O)o2)cc1 (centres unmarked) | -16.1 |
| CC1(c2nnc(Cc3ccccc3)o2)CC(c2cccc([N+](=O)[O-])c2)=NO1 (centres unmarked) | -7.45 |
| Cc1cccc(OCC(=O)N2CCN(Cc3ccc([N+](=O)[O-])cc3)CC2)c1.O=C(O)C(=O)O | -73 |
| CC(C)N(C(=O)N1CCC(c2nc(-c3ccncc3)no2)CC1)C(C)C | -15.3 |
